# For some assays here: Entries with a potency or affinity are not part of this list.
# Columns and labels:
# Set-up in all cases: scale not given: direction of the effect not stated beside the values
# [1] = molecular target: Protein translocase subunit SecA (Escherichia coli (strain K12)) (UniProt P10408); test: Assay to Identify E. coli SecA ATPase Inhibitors; assay type: functional; conditions: 30 µM
# [2] = molecular target: T1, Ubiquitin-activating enzyme e1, putative (Leishmania donovani (strain BPK282A1)) (UniProt E9BSI1); test: Leishmania donovani Ubiquitin Activating Enzyme (LdE1); assay type: functional; conditions: 30 µM
# T1 sequence (whole entry): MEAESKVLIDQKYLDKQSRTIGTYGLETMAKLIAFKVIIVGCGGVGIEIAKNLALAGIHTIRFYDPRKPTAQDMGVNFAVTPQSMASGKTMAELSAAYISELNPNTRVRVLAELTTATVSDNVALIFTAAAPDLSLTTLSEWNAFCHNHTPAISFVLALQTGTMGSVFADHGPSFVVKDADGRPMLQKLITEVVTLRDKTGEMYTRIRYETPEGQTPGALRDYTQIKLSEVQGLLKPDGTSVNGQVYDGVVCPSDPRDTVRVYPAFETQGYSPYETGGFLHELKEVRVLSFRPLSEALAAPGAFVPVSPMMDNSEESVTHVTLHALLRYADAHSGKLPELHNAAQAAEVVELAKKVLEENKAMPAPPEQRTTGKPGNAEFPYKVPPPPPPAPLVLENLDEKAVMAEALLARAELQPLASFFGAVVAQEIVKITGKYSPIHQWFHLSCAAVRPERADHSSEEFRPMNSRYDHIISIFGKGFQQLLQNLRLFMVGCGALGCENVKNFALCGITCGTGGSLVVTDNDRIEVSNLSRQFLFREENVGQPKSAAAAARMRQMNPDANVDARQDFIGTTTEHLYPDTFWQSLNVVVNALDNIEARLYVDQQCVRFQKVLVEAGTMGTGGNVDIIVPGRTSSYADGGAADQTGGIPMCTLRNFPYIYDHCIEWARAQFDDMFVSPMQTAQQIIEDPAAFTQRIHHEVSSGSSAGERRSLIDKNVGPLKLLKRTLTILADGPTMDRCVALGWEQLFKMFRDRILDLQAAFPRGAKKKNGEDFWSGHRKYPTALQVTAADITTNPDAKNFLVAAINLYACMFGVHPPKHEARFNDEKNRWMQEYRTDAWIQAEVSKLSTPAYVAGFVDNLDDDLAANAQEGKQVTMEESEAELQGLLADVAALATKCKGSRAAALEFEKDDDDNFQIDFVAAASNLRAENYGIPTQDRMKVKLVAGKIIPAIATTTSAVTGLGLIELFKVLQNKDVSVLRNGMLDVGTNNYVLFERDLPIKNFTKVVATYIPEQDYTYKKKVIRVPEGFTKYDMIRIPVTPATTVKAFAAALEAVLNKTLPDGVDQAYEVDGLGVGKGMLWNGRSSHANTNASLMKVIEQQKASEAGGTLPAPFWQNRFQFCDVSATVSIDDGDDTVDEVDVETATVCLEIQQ
# [3] = molecular target: AMP-activated protein kinase, AMPK (Homo sapiens) (UniProt P54646+O43741+P54619+Q9UGJ0+Q9Y478+Q13131+Q9UGI9); test: AMP-dependent Kinase enzyme assay. An in vitro enzyme assay that detects ADP turnover that is directly proportional to AMPK activity. This uses naive AMPK that is activated during the assay with MK-8722; assay type: functional; conditions: 30 µM
# [4] = molecular target: Sialic acid-binding Ig-like lectin 9 (Homo sapiens) (UniProt Q9Y336); test: Hs-Siglec9 ALPHAscreen SOP 20170721; conditions: 10 µM
# Trypanosoma cruzi = test: Trypanosoma cruzi phosphomannomutase and mannose-1-phosphate guanylyltransferase assay; assay type: functional; conditions: 10 µM
# [5] = molecular target: T2, Arginase-2, mitochondrial (Homo sapiens) (UniProt P78540); test: in vitro enzyme assay to detect the production of urea directly proportional to the activity of Arginase II; assay type: functional; conditions: 33.3 µM; further: in the data most compounds retested in dose-response had high values
# T2 sequence (whole entry): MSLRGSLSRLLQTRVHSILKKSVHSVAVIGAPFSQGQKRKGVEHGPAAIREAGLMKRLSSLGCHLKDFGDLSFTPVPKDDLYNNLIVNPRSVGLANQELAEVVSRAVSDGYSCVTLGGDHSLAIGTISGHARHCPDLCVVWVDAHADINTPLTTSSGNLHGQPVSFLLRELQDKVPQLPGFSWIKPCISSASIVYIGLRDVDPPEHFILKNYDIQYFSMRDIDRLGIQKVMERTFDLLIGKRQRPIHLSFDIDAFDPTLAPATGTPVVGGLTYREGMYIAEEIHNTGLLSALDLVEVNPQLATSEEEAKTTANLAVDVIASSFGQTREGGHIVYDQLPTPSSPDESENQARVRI
# [6] = molecular target: T3, Proteasome subunit beta (Trypanosoma cruzi) (UniProt O96673); test: Trypanosoma cruzi proteasome chymotrypsin-like activity (TcProtChymo) assay.; further: in the data most compounds retested in dose-response had high values; assay type: functional; conditions: 9.37 µM
# T3 sequence (whole entry): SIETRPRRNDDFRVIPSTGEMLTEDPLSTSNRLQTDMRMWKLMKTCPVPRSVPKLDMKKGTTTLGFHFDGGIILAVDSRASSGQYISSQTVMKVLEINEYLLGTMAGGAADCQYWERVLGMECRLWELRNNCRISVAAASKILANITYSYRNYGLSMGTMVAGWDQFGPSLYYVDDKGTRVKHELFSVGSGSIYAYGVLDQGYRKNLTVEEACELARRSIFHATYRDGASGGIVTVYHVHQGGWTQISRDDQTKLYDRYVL
# Homo sapiens = organism: Homo sapiens; test: To identify inhibition of the IFN signalling (Jak-Stat) pathway via expression of an eGFP reporter gene under the control of an IFN-stimulated response element (ISRE) containing MxA promoter.; assay type: functional; conditions: 30 µM
# [7] = molecular target: T4, Tyrosyl-tRNA synthetase, putative (Trypanosoma cruzi (strain CL Brener)) (UniProt Q4DSP6); test: Trypanosoma cruzi tyrosyl tRNA synthetase (TcYRS) _High Tyrosine SOP; assay type: functional; conditions: 30 µM; further: in the data most compounds retested in dose-response had high values
# T4 sequence (whole entry): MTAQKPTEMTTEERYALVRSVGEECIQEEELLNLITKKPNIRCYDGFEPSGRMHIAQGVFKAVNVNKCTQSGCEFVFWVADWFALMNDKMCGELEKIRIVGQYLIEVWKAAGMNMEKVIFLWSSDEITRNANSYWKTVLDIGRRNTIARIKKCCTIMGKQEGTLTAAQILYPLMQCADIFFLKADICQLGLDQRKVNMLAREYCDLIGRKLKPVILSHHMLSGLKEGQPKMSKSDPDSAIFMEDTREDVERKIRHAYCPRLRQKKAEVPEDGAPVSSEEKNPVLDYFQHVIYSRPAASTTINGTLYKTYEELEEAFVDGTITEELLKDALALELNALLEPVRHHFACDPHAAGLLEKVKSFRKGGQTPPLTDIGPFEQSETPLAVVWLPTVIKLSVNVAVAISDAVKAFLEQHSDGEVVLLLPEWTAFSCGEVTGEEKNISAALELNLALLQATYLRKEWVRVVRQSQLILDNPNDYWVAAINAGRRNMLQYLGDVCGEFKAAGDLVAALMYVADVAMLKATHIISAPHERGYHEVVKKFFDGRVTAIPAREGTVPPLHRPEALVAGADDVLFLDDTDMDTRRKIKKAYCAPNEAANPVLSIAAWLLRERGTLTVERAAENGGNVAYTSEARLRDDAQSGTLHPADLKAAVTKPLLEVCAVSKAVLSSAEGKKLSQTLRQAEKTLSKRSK
# [8] = molecular target: T4, Tyrosyl-tRNA synthetase, putative (Trypanosoma cruzi (strain CL Brener)); test: Trypanosoma cruzi tyrosyl tRNA synthetase (TcYRS) SOP; assay type: functional; conditions: 30 µM
# [9] = molecular target: Chromo domain-containing protein 1 (Saccharomyces cerevisiae (strain ATCC 204508 / S288c) (Baker's yeast)) (UniProt P32657); test: ScCHD-1 Enzyme Inhibition Assay; assay type: functional; conditions: 30 µM; further: in the data most compounds retested in dose-response had high values
# Chain of Chromo domain-containing protein 1 (Saccharomyces cerevisiae (strain ATCC 204508 / S288c) (Baker's yeast)) (P32657 whole entry, the tested form may be a part): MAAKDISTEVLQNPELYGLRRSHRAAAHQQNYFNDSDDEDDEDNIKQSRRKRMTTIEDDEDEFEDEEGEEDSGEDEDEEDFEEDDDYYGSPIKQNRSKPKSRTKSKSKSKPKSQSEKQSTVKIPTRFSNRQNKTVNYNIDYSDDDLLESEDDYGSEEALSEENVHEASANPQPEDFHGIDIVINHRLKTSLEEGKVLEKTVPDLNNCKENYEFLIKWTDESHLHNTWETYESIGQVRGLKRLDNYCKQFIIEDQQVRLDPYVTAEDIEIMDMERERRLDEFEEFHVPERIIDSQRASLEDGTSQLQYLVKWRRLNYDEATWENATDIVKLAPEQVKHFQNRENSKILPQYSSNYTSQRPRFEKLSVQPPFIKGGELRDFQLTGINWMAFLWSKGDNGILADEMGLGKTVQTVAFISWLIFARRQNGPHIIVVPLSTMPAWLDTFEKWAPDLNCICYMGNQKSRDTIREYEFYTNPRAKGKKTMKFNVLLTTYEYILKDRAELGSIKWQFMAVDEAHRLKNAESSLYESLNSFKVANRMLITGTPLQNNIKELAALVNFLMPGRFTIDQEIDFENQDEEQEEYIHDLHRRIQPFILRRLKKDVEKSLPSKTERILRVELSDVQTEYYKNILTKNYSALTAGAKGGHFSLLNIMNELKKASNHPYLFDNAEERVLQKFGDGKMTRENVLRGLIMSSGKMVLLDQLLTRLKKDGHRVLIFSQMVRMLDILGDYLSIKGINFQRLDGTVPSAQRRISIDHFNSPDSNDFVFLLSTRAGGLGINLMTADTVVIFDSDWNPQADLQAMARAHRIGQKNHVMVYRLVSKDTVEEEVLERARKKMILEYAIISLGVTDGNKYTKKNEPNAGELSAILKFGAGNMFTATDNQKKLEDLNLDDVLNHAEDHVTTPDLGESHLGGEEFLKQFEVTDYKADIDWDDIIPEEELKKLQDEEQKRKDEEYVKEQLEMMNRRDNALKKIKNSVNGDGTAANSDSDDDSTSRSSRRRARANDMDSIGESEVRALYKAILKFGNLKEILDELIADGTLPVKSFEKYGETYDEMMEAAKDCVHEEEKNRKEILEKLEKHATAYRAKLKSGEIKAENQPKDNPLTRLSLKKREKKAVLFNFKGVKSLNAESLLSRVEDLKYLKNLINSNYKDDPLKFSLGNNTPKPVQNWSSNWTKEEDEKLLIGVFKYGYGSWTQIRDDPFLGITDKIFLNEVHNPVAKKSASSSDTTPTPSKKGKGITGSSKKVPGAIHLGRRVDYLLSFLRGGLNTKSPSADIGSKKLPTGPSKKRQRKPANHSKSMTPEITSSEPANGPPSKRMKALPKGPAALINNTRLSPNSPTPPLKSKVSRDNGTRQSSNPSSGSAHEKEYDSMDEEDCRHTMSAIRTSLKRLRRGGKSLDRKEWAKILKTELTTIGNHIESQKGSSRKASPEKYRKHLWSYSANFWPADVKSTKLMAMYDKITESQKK
# Chain of Protein translocase subunit SecA (Escherichia coli (strain K12)) (P10408 whole entry): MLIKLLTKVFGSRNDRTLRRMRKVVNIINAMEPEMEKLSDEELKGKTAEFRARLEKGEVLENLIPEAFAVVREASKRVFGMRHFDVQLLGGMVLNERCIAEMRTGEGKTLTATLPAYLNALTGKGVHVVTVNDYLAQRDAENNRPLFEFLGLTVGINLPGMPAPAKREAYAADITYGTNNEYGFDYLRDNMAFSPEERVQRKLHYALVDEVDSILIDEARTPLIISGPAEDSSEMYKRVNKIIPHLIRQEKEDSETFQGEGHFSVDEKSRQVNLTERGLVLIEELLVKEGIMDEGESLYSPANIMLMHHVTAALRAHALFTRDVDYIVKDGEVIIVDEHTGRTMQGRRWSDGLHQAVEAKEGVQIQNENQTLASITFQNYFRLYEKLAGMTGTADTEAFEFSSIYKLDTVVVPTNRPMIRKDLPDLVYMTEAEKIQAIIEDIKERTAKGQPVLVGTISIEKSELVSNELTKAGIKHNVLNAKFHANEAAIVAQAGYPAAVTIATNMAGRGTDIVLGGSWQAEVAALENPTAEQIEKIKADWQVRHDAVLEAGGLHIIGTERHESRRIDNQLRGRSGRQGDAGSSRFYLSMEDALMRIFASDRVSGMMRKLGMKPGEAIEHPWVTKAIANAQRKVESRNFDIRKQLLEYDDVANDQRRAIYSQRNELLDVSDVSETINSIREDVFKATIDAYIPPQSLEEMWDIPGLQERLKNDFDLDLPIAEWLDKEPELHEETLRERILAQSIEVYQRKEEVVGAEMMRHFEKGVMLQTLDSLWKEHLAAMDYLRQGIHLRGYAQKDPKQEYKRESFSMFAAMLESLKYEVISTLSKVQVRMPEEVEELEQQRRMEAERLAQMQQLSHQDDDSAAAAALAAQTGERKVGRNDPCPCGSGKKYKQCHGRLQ
# Chain of Sialic acid-binding Ig-like lectin 9 (Homo sapiens) (Q9Y336 whole entry): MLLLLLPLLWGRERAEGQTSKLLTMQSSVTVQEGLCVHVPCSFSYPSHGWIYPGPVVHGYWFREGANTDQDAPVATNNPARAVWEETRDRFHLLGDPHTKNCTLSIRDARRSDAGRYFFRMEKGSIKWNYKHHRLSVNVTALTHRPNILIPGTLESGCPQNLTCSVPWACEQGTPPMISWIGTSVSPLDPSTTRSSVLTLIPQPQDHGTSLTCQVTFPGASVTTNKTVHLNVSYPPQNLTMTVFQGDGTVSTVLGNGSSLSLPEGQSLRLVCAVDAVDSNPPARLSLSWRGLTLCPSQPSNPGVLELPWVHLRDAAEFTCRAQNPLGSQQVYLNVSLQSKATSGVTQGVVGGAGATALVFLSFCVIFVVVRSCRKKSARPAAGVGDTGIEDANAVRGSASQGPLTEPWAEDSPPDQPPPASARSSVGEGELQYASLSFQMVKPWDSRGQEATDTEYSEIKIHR
Structure (SMILES),Percent Effect [1] [%],Percent Effect [2] [%],Percent Effect [3] [%],Percent Effect [4] [%],Percent Effect (Trypanosoma cruzi) [%],Percent Effect [5] [%],Percent Effect [6] [%],Percent Effect (Homo sapiens) [%],Percent Effect [7] [%],Percent Effect [8] [%],Percent Effect [9] [%]
CN(Cc1nnc2n1CCC2)C(=O)Cc1ccc2c(c1)OCCO2,-1.44,13.5,-8.06,-5.38,4.25,-5.21,13.7,10.6,4.43,18.5,-8.36
CC(NC(=O)c1nc(=O)[nH][nH]1)c1ccc(OCC2CC2)c(F)c1 (configuration not stated),-5.77,10.5,-0.945,-1.85,4.58,-3.55,4.7,4.1,5.32,10.4,-13.1
c1ccc(CCCN2CC(n3cccn3)C2)cc1,0.15,2.7,-2.18,-4.46,5.48,-2.03,14.7,25.9,7.92,23.2,-5.99
COc1ccc(C2CCCN2C(=O)c2cc3c([nH]c2=O)CCC3)cc1 (configuration not stated),-6.57,5.41,2.86,-3.27,-2.73,4.58,17.5,-1.92,11.9,8.54,-6.14
Cc1nc2cc(O)nn2c(C)c1CCC(=O)N(C)Cc1cscn1,-7.5,18.4,-470,-2.99,8.08,-4.73,6.42,15.6,-6.38,5.2,-11.6
CSCC[C@H](N)C(=O)NCc1cc2n(n1)CCCN(C1CCCCC1)C2,-0.291,12.5,-5.04,5.09,4.37,36.2,13.7,2.41,4.21,12.8,-3.52
COc1c(C2CCCN2C(=O)c2ccc3cc[nH]c3c2)c(C)nn1C (configuration not stated),-4,18.2,1.47,-0.102,7.93,-4.42,7.68,3.62,4.76,14.1,-21.5
O=C(NC1CCN(c2snc3ccccc23)CC1)C1CCC1,-4.68,16.5,-3.67,3.44,-1.74,-1.07,9.43,21.9,4.17,20.2,-33
COc1ccc(CNCc2ccnc(N3CCOCC3)c2)c(OC)c1,-4.43,8.11,-10.3,1.04,-3.49,3.21,7.75,28.2,3.45,6.17,-4.72
O=C(CCc1nccs1)N1CCN(c2cccnn2)CC1,-4.08,10.4,4.08,3.62,2.84,-0.21,-0.404,13.5,5.71,9.41,-12.4
Cc1cc(Nc2nc(C)cs2)nc(C2CCCCN2CCO)n1 (configuration not stated),-0.14,1.35,-0.107,-8.52,7.12,-5.34,13.9,-9.01,4.3,11.7,-23.2
Cn1nccc1-c1ccc2nc(C3CCN(CCO)CC3)nn2c1,-3.12,13.3,0.376,3.71,1.35,-54.7,13.5,3.01,5.21,22.5,-7.82
Cc1ccc(CC(=O)NCCCNS(C)(=O)=O)cc1,-0.957,13.9,3.16,0.198,-2.56,-1.94,14.8,-1.21,6.25,15.2,-16.2
COc1ccc(OCCCNC(=O)NCc2csc(C)n2)cc1,-3.63,16.2,2.75,-5.68,0.65,-4.62,7.54,20.4,8.91,15.8,-3.66
COCC1COCCC12CCN(C(=O)CCc1ccccc1)CC2 (configuration not stated),-7.38,0,1.05,-3.38,-2.73,0,4.65,-6.87,3.96,3.66,6.04
Cn1cc(Cl)cc1C(=O)N1CCN(Cc2ccsc2)CC1,-0.357,5.26,5.58,-5.04,4.13,0.766,-1.67,-2.56,2.45,4.88,-0.287
CCOCCOc1ccccc1C(=O)N1CCCC(c2ncc[nH]2)C1 (configuration not stated),-3.41,8.22,11.4,0.341,0.979,3.64,23.2,6.64,8.6,17.5,-11.5
Cc1nnc(N2CC[C@H]3C[C@@H](C(=O)NC4CCCC4)O[C@H]3C2)s1,-5.67,0,11.8,-3.34,-1.66,1.59,0.738,10.7,-1.08,7.69,8.63
O=C(c1cccnc1)N1CCc2ncnc(C3CCOC3)c2CC1 (configuration not stated),0.619,10.7,5.98,-10.8,-5.71,3.5,10.8,2.86,4.25,11.5,3.31
Cn1cc(C(=O)NCC2CCN(C(=O)NCC(F)(F)F)CC2)cn1,-2.53,16.5,-6.78,1.59,-0.308,0.645,11,16,8.33,12.7,-22.3
CNC(=O)[C@H]1C[C@@H]2CN(C(=O)c3ccco3)C[C@@H]2N1S(C)(=O)=O,-2.51,13.3,-0.761,-3.21,3.48,90.5,12.7,-4.85,6.25,17.5,-6.67
O=C1CCCc2cc(-c3csc(CCN4CCOC4=O)n3)ccc2N1,-5.49,20.8,0.804,11.1,4.12,2.85,18.1,36.1,8.74,26.8,-9.88
